Most compounds without a hit are left out; they make up all but 4.6% or so of the library.
TRHR PAM = qHTS for Small Molecule Agonists and Allosteric Enhancers of Human TRH Receptor: Primary Screen for Enhancers | Thyrotropin-releasing hormone receptor (Homo sapiens), P34981 | TRHR cells, fluo-8 calcium fluorescence, EC20 TRH enhancement | enhancement, % at 2 µM | 0.66% of 360,000 active | AID 493056, 2011; in the data active means enhancement above about 30%; further: 0% is about no effect
Target sequence (P34981 whole entry, looked up): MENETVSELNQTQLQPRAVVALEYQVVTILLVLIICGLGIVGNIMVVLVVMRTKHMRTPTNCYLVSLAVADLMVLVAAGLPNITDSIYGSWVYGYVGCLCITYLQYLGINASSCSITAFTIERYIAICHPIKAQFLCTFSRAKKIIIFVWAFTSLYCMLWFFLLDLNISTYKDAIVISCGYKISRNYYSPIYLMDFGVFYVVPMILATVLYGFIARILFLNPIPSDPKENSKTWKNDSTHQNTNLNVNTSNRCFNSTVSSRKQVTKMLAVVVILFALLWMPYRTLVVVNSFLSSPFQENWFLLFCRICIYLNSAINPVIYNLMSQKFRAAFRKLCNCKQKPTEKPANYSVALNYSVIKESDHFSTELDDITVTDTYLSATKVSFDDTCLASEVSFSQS
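TRHR-expressing cells loaded with fluo-8 calcium dye were read kinetically (ex 480/em 530) during compound addition, then stimulated with an EC20 of TRH (10 nM final). Enhancement of the Gq-mediated intracellular calcium response was scored.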
TRHR ag = qHTS for Small Molecule Agonists and Allosteric Enhancers of Human TRH Receptor: Primary Screen for Agonists | Thyrotropin-releasing hormone receptor (Homo sapiens), P34981 | 0.18% of 360,000 active | TRHR cells, calcium flux fluo-8, FDSS agonist mode | activation, % at 2 µM; further: 0% is about no effect
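Fluo-8-loaded TRHR cells; 10 s baseline, compound added, kinetic Ca2+ fluorescence read 1/s, agonist mode.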
D1 PAM = Potentiators of Human D1 Dopamine Receptor: qHTS; D(1A) dopamine receptor (Homo sapiens), P21728; HEK293 TREx D1 cells, calcium flux, dopamine EC20 potentiation; potentiation, % at 10 µM; 0.036% of 360,000 active; AID 504651, 2011; in the data active means potentiation above about 30%; further: 0% is about no effect
D1 agonist = Allosteric Agonists of the Human D1 Dopamine Receptor: qHTS. HEK293 T-REx D1 cells, calcium flux, agonist mode. 1% of 360,000 active. D(1A) dopamine receptor (Homo sapiens), P21728. activation, % at 2 µM; further: 0% is about no effect
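Tetracycline-induced HEK293 TREx D1 cells, force-coupled to calcium signalling, were dye-loaded with a no-wash calcium kit. Compound was pin-added after a 10 s baseline. Fluorescence was read kinetically at 1 cycle/s for 180 s, with calcium rises flagged as agonism.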
D1 antag = Antagonist of Human D 1 Dopamine Receptor: qHTS; HEK293 TREx D1 cells, calcium flux, dopamine EC80; active compounds read low; 3.2% of 360,000 active; D(1A) dopamine receptor (Homo sapiens), P21728; activity change, negative = inhibition, % at 10 µM; in the data active means activity change below about -30%; further: on the % scale 0 is the no-effect control and ±100 the full control effect
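Inducible Hek293 Trex D1 cells (tetracycline, overnight, 30 C). Calcium dye 30–90 min RT. Antagonist mode: EC80 dopamine added after 180 s compound read.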
An asterisk follows results filed as active. Unless noted, no stated cut-off is given here; in the data, active means activation above about 30%; inactive means the rest.

Results for Cn1c(-c2ccc(F)cc2)cnc1NCc1cccc(F)c1 ?
TRHR PAM: 4; TRHR ag: 0; D1 PAM: -12; D1 agonist: 1; D1 antag: -10

How did CN1/C(=C/C=N/NC(=O)c2ccc([N+](=O)[O-])cc2)C(C)(C)c2ccccc21 do in these assays?
TRHR PAM: 21; TRHR ag: 2; D1 PAM: -1; D1 agonist: 18; D1 antag: 1

Results for CN(C(=O)COC(=O)c1cccc(Cl)c1)C1CCS(=O)(=O)C1 (configuration not stated) ?
TRHR PAM: 6; TRHR ag: 2; D1 PAM: -2; D1 agonist: 0; D1 antag: 16

Results for O=C(NC1CCCC1)C(c1ccccn1)N(C(=O)c1csnn1)c1ccc(F)cc1 (configuration not stated) ?
TRHR PAM: -3; TRHR ag: 0; D1 PAM: -1; D1 agonist: 3; D1 antag: 3

Results for Cc1ccc(-c2nc3ccccn3c2Nc2ccc3c(c2)OCO3)cc1 ?
TRHR PAM: -4; TRHR ag: -1; D1 PAM: 3; D1 agonist: 1; D1 antag: -8

How did CCc1ccccc1OCc1nc2ccc(S(=O)(=O)N3CCOCC3)cc2[nH]1 do in these assays?
TRHR PAM: 33*; TRHR ag: -1; D1 PAM: 0; D1 agonist: 0

Results for CNC(=O)c1cn(-c2ccccc2)c(=O)c2ccccc12 ?
TRHR PAM: -5; TRHR ag: 0; D1 PAM: -11; D1 agonist: 0; D1 antag: -73*

What do the screens show for `Cn1nnnc1SCCCNCc1cccc(OCc2ccc(F)cc2)c1`?
TRHR PAM: 5; TRHR ag: 0; D1 PAM: 5; D1 agonist: 150*; D1 antag: -31*

Results for COc1ccc(N/C=C/c2nc(SC)nnc2C)cc1 ?
TRHR PAM: -1; TRHR ag: 9; D1 PAM: -1; D1 agonist: 22; D1 antag: 1

How did CS(=O)(=O)c1ccc2nc(NC(=O)Nc3cccc(Cl)c3)sc2c1 do in these assays?
TRHR PAM: 1; TRHR ag: 0; D1 PAM: -3; D1 agonist: 34*; D1 antag: -26

Results for CCOC(=O)c1cc(-c2ccc(C)cc2)n(CCC(=O)NCCN(C)C)c1C ?
TRHR PAM: -4; TRHR ag: -1; D1 PAM: -7; D1 agonist: 63*; D1 antag: -8

Results for CC(NC(=O)CSc1n[nH]c(N)n1)c1ccccc1 (configuration not stated) ?
TRHR PAM: -6; TRHR ag: 1; D1 agonist: 20; D1 antag: 4

What do the screens show for `COc1ccc(C)cc1NC(=O)Nc1cccc(-c2noc(C)n2)c1`?
TRHR PAM: 14; TRHR ag: 0; D1 PAM: -2; D1 agonist: 0; D1 antag: -14

Results for COc1ccccc1NS(=O)(=O)c1cc(NC(=O)C(C)(C)C)ccc1N1CCOCC1 ?
TRHR PAM: 14; TRHR ag: 0; D1 PAM: -12; D1 agonist: 0; D1 antag: 0

Results for Cc1ccc(NC(=O)C(=O)NCc2ccc(/C=C(/C#N)C(=O)NCc3cccnc3)o2)cc1 ?
TRHR PAM: 9; TRHR ag: -1; D1 PAM: -11; D1 agonist: 13; D1 antag: -29

What do the screens show for `Cc1ccc(Cl)cc1-n1c(=O)c2sc3ccccc3c2n(CC(=O)NC2CCCC2)c1=O`?
TRHR PAM: -18; TRHR ag: 0; D1 PAM: -2; D1 agonist: 1; D1 antag: -9

Results for CCN1CCN(Cc2cccc(Oc3ccc(Cl)cc3)c2)CC1 ?
TRHR PAM: -9; TRHR ag: 0; D1 PAM: -2; D1 agonist: 19; D1 antag: -64*

How did COc1cccc(CNC(=O)C2CCC(CNS(=O)(=O)c3cccc4nsnc34)CC2)c1 (configuration not stated) do in these assays?
TRHR PAM: 2; TRHR ag: 0; D1 PAM: -7; D1 agonist: 5; D1 antag: -41*

From PubChem
